Reference: PubChem BioAssay (Tox21)
Activity calls are given as the source filed them. Calls come from the whole dose curve.

Assay: G protein-coupled receptor (GPCR) small molecule agonists, calcium flux assay: HEK293 wild type cell line counter screen (AID 1920065)
Conditions: HEK293 WT calcium flux, fluorescence, agonist mode; series mostly up to 57.6 µM; activation: at the top concentration
Excerpt: U.S. Tox21 Program National Center for Advancing Translational Sciences [NCATS] Division of Preclinical Innovation [DPI] U.S. Environmental Protection Agency [EPA] National Institutes of Environmental Health Sciences [NIEHS] National Toxicology Program [NTP] U.S. Food and Drug Administration [FDA] Assay overview: The increased intracellular calcium release that occurred upon G protein-coupled receptor (GPCR) activation led to the frequent use of calcium flux assays to detect GPCR activation. For the purpose of studying and screening compounds that may activate GPCR, receptor-overexpressing models were typically generated using Hek293 wild-type (WT) cells. In order to eliminate the compounds that may have induced calcium release for non-specific activation, a counter-assay utilizing calcium flux on Hek293 WT cells was performed. The data were formulated in order to serve as a control for any calcium flux detection utilizing Hek293 cells with either GPCR overexpression or gene modification. The procurement of Hek293 WT cells from ATCC. Fluorescence intensity can be utilized to determine the activation of the compound in a calcium flux assay. As a counter control, this cell line was utilized to screen the Tox21 10K compound library.
Assay Protocol Summary: Hek293 cells were dispensed at 1500cells/4uL/well in 1536-well black wall/clear bottom plates using a multidrop dispenser. After the assay plates were incubated at a 37 C/5% CO2 incubator for 18 hours, 4 uL of Calcium Dye Solution was added to each well. The plates were incubated at 37 C for 1 hour. For agonist mode, 23 nL of compounds dissolved in DMSO, positive control (ATP) or DMSO only was transferred to the assay plate by a pin tool station. The fluorescence intensity in the plates was measured using FDSS 7000EX kinetic plate reader with a filter set of Ex/Em=480/540 for 3 min at 1 sec intervals. Each test compound was measured at 15 concentrations and in triplicates.
% is set by controls: 0 for no effect and ±100 for the full control effect.

Structure (SMILES) | activation | Potency
CC(C)(C)C(O)C(Oc1ccc(Cl)cc1)n1cncn1 (stereo not given) | 2.1% (inactive) | –
[Cl][Hg][c]1ccccc1 | 0.604% (inactive) | –
N#CN=C1SCCN1Cc1ccc(Cl)nc1 | -0.411% (inactive) | –
Oc1ccc([C@H]2CNCc3c2ccc(O)c3O)cc1O | -1.09% [at 26.5 µM] (inactive) | –
O=C(O)COc1ccc(Cl)cc1 | -0.102% (inactive) | –
CC(Cc1ccccc1)NCCn1cnc2c1c(=O)n(C)c(=O)n2C (stereo not given) | -0.0645% (inactive) | –
O=C(O)C(F)(F)C(F)(F)C(F)(F)C(F)(F)C(F)(F)F | 0.568% (inactive) | –
Oc1cccc(Cl)c1 | -1.8% (inactive) | –
CN1CCN(C(=O)O[C@H]2c3nccnc3C(=O)N2c2ccc(Cl)cn2)CC1 | 1.23% [at 26.5 µM] (inactive) | –
CCN(CCO)CCn1c(Cc2ccccc2)nc2c1c(=O)n(C)c(=O)n2C | -0.322% [at 26.5 µM] (inactive) | –
ClSC(Cl)(Cl)Cl | 0.355% (inactive) | –
CCOP(O)OCC | -0.903% (inactive) | –
[Cl][Sn]([Cl])([Cl])[Cl] | -0.973% (inactive) | –
C[C@H](N)[C@H](O)c1ccc(O)c(O)c1 | 0.725% [at 26.5 µM] (inactive) | –
OCCCBr | -1.44% (inactive) | –
CNC(=O)Oc1ccccc1C(C)C | 0.329% (inactive) | –
CC(C)CC(C)Nc1ccc(Nc2ccccc2)cc1 (stereo not given) | 1.4% (inactive) | –
CCOC(=O)COc1ccc(Cl)cc1Cl | -0.645% (inactive) | –
CCCC[N+](CCCC)(CCCC)CCCC | -0.258% (inactive) | –
Cc1c(F)c(F)c(COC(=O)C2C(/C=C(\Cl)C(F)(F)F)C2(C)C)c(F)c1F (stereo not given) | -0.252% (inactive) | –

Structure (SMILES) | activation | Potency
COC(=O)N(C(=O)N1CO[C@@]2(C(=O)OC)Cc3cc(Cl)ccc3C2=N1)c1ccc(OC(F)(F)F)cc1 | 0.245% (inactive) | –
CC(C)NCC(O)c1ccc([N+](=O)[O-])cc1 (stereo not given) | 0.25% [at 26.5 µM] (inactive) | –
CCC(CC)(CNC(=O)CCCO)c1cccc(OC)c1 | -0.141% [at 26.5 µM] (inactive) | –
Cn1sc(Cl)cc1=O | -0.882% (inactive) | –
CCCCC(CC)COP(=O)(Oc1ccccc1)Oc1ccccc1 (stereo not given) | 0.486% (inactive) | –
C=CCC1([C@H](C)CCC)C(=O)NC(=O)NC1=O | -0.509% (inactive) | –
SCc1ccccc1 | -0.445% (inactive) | –
c1ccc2c(c1)Sc1ccccc1N2CC1CN2CCC1CC2 (stereo not given) | 1.76% [at 26.5 µM] (inactive) | –
CCCN(CCC)c1c([N+](=O)[O-])cc(S(C)(=O)=O)cc1[N+](=O)[O-] | -0.0288% (inactive) | –
CC(Cc1ccccc1)N(C)Cc1ccco1 (stereo not given) | 0.498% [at 26.5 µM] (inactive) | –
C[C@H]1[C@H](c2ccc(Cl)cc2)SC(=O)N1C(=O)NC1CCCCC1 | 0.362% (inactive) | –
O=[N+]([O-])c1ccc(Nc2ccccc2)cc1 | – | inactive
c1ccc(Nc2ccc(Nc3ccccc3)cc2)cc1 | 1.27% (inactive) | –
CCC1COC(Cn2cncn2)(c2ccc(Cl)cc2Cl)O1 (stereo not given) | 0.302% (inactive) | –
C=CC(=O)N(C)C | 0.0166% (inactive) | –
CC(Oc1ccc(Oc2ncc(C(F)(F)F)cc2Cl)cc1)C(=O)O (stereo not given) | 0.263% (inactive) | –
CC1(C)CON(Cc2ccccc2Cl)C1=O | -0.259% (inactive) | –
O=[N+]([O-])c1cc(C(F)(F)F)cc([N+](=O)[O-])c1Cl | 0.0603% (inactive) | –
COC(=O)C(c1ccccc1)C1CCCCN1 (stereo not given) | 2.55% (inactive) | –
NCC(CC(=O)O)c1ccc(Cl)cc1 (stereo not given) | 0.685% [at 0.217 µM] (inactive) | –
